In this assay the test system is P. falciparum stage V gametocytes. On the set-up: BacTiter-Glo ATP luminescence viability of purified stage V gametocytes in 384-well plates, per cent inhibition versus DMSO. The conditions noted are these: 48 h, 5 µM; inhibitor. The procedure:
Once purified, gametocytes were counted using a Neubauer chamber, and the density was adjusted to 2.5 x 10^5 gametocytes/mL. Fifty μL of the gametocyte suspension (1.25 x 10^4 gametocytes) were added to each well of the 384-well plate containing the compounds, using a Multidrop combi (Thermo Electron Corporation). Plates were shaken for 5 sec to homogenize and then incubated at 37°C for 48 h in an atmosphere of 5% CO2, 5% O2, 90% N2. The ATP level of each well was determined using the BacTiter-Glo reagent (Promega) according to the recommendations of the manufacturer. The BacTiter-Glo assay generates a ‘glow-type’ luminescent signal produced by the luciferase reaction, which consists of mono-oxygenation of luciferin catalyzed by luciferase in the presence of Mg^2+, ATP and molecular oxygen. The luminescence was measured using a plate reader (Victor V, Perkin Elmer). […] The background value was subtracted from every other value of the assay prior to further calculation. The average of 16 replicates of vehicle control (0.5% or 0.1% DMSO) represents 100% of signal. Related to this value, each test concentration was calculated as percentage of control. All the calculations were done using MS Excel software. The compounds which presented inhibition ≥ 90% at 5 μM were progressed to the assay at 1 μM. […]
Usually % Inhibition stands for the drop in the measured response relative to a control, in per cent. `CCC1CN2CCc3cc(OC)c(OC)cc3C2CC1CC1NCCc2cc(OC)c(OC)cc21` (centres unmarked) [TCMDC-125849]: the “% Inhibition” value is listed as 100.9%.
The same measure for `CC[C@H]1CN2CCc3cc(OC)c(OC)cc3[C@@H]2C[C@@H]1C[C@H]1NCCc2cc(OC)c(OC)cc21` [TCMDC-125531]: 96.47%.

The values above are taken from article PMC4552634, “A New Set of Chemical Starting Points with Plasmodium falciparum Transmission-Blocking Potential for Antimalarial Drug Discovery” (PLoS ONE, 2015).
